From publication PMC10668032, “Altered binding affinity of SIX1-Q177R correlates with enhanced WNT5A and WNT pathway effector expression in Wilms tumor”
The full ranking holds about 33,000 sequences; the median of “e-score” is about -0.05, and the highest 2% start at about 0.38. The full list was thinned out, with the highest values kept by preference.

Biological target: T1, SIX1-Q177R homeodomain (human, UniProt Q15475 108-198, Q177R)
T1 sequence: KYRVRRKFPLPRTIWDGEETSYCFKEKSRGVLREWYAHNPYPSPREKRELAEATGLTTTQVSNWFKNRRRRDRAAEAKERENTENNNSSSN
Experiment: universal protein binding microarray; Universal all-10-mer PBM (8x60K, AMADID 030236), 300 nM GST-tagged protein, Alexa Fluor 488 anti-GST; buffer, salt, pH and temperature not stated (as in Berger); high values mean tight binding
Settings: protein: ivt; tags: N-terminal GST; dsDNA, one strand shown
Summary of the method: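 GST-tagged homeodomains were made by in vitro transcription/translation and quantified by anti-GST western blot against a recombinant GST standard curve. They were applied in duplicate at 300 nM final concentration to universal 'all 10-mer' protein binding microarrays (8×60K format). Binding was quantified as 8-mer E-scores with the Universal PBM Analysis Suite.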

Sequence | binding signal [E-score]
CACGAACA | 0.25 ± 0.0125
TATGGACA | 0.167 ± 0.0099
GCACCGTA | 0.201 ± 0.0112
ACGTGTAT | 0.321 ± 0.0343
CATGATAC | 0.287 ± 0.0236
ACACGAGC | 0.3292 ± 0.0011
AATACACT | 0.327 ± 0.0629
ACACCTTC | 0.46 ± 0.0107
CCCCCGGC | 0.2104 ± 0.00182
CGTGACCC | 0.211 ± 0.0247
ACACTGGA | 0.3915 ± 0.0011
AAGGGAGT | 0.181 ± 0.0594
ACACGTCT | 0.344 ± 0.0192
ACCCCATG | 0.226 ± 0.0299
CCGATACC | 0.361 ± 0.0126
ACATGGTG | 0.33 ± 0.0163
ACCCGGGC | 0.199 ± 0.0334
AACACACG | 0.231 ± 0.0156
CTAGACAC | 0.393 ± 0.0124
CACCTAGC | 0.168 ± 0.00559
ACTTAATG | 0.219 ± 0.0268
AACAACAC | 0.414 ± 0.0082
GACGACAC | 0.429 ± 0.0137
ATACTCTC | 0.158 ± 0.0315
AGTGTATC | 0.399 ± 0.0163

Sequence | binding signal [E-score]
CGCACACG | 0.24 ± 0.0245
CCTACGCA | 0.17 ± 0.0129
GTGTTGTA | 0.389 ± 0.00682
GTGTCATA | 0.458 ± 0.00496
CGACTCCC | 0.263 ± 0.056
GAGCGACA | 0.185 ± 0.0595
AGGACACG | 0.349 ± 0.0239
GTCACACA | 0.215 ± 0.0441
ATGTCGTG | 0.222 ± 0.0295
ACCAACAC | 0.41011 ± 0.000354
ACACTCCC | 0.404 ± 0.00738
TACCCGGA | 0.247 ± 0.00272
ACTCCCCT | 0.249 ± 0.0205
CCCTACCA | 0.167 ± 0.0194
ATGGAGAC | 0.174 ± 0.0638
CCGAGTGA | 0.156 ± 0.00131
ATGAACAC | 0.4 ± 0.0197
ATGACCCC | 0.318 ± 0.0237
ACCTGGAG | 0.222 ± 0.0157
ACACGACG | 0.368 ± 0.0133
GGTGTTCA | 0.4614 ± 0.000559
CTACGACA | 0.172 ± 0.0171
GCACCGCC | 0.265 ± 0.00467
AACTAACA | 0.2417 ± 0.000339
AACAAGTG | 0.172 ± 0.00772

Sequence | binding signal [E-score]
GTACCCCA | 0.247 ± 0.0214
GCCCCGCC | 0.175 ± 0.055
CTCTACAC | 0.391 ± 0.0122
GAGGGTAC | 0.183 ± 0.0122
CACCACTA | 0.3486 ± 0.00204
CAACACGC | 0.363 ± 0.0087
CCACTGGA | 0.206 ± 0.0185
ACGGTGTC | 0.4875 ± 0.00246
AGGAGGTG | 0.2857 ± 0.000318
CGCACCAG | 0.17 ± 0.0676
ATACACAC | 0.315 ± 0.0133
GCGTGTGA | 0.347 ± 0.0138
ATCACCCC | 0.204 ± 0.0194
ACACTCTG | 0.404 ± 0.00495
CCACACTC | 0.308 ± 0.014
GTCCAACA | 0.216 ± 0.00357
CACCAGAC | 0.338 ± 0.00569
AACACTCA | 0.3999 ± 0.00301
GCTTAACA | 0.171 ± 0.0194
CGATACAC | 0.402 ± 0.0188
GTAGAGTA | 0.2533 ± 0.000997
ATGGGTGC | 0.154 ± 0.0381
CCGTGCGA | 0.155 ± 0.0514
CGACACGC | 0.424 ± 0.0203
GACGCCGC | 0.151 ± 0.0247

Sequence | binding signal [E-score]
GGGTGGTA | 0.194 ± 0.0128
ACCCTAGA | 0.176 ± 0.00214
CCCCCGTA | 0.155 ± 0.0244
ACACTTTC | 0.354 ± 0.0256
CCGCGTCA | 0.156 ± 0.0229
CACCTTAA | 0.172 ± 0.0487
CACCGCTC | 0.27 ± 0.013
CTTACACC | 0.478 ± 0.00815
CGTGGTGC | 0.187 ± 0.0118
ACACAGAT | 0.167 ± 0.0587
AGTGTCAT | 0.462 ± 0.0172
GAGTGTGC | 0.184 ± 0.00494
CGCACCGC | 0.209 ± 0.0348
AACACCCC | 0.4753 ± 0.00361
GCACCACC | 0.261 ± 0.00493
CACTACAC | 0.443 ± 0.00461
CCCTGTAC | 0.173 ± 0.0309
CTCGGATA | 0.188 ± 0.0289
AGAGCGTG | 0.189 ± 0.00653
CCCCGGAG | 0.261 ± 0.00517
GAGTCAGA | 0.21 ± 0.0213
AGGGGACA | 0.179 ± 0.0364
CCCAAACA | 0.208 ± 0.0371
TCGATACA | 0.198 ± 0.0102
CAGGGGTC | 0.242 ± 0.0124

Sequence | binding signal [E-score]
CACTCGGG | 0.225 ± 0.016
GACACGGA | 0.418 ± 0.0309
GACTCCAC | 0.211 ± 0.00527
AAATGGTG | 0.289 ± 0.00359
CGGGGTTC | 0.201 ± 0.0287
AACACGGT | 0.383 ± 0.0148
CCACACGC | 0.282 ± 0.0206
GTACAACA | 0.2 ± 0.0164
AACACGAT | 0.358 ± 0.00931
GGTTAAAC | 0.183 ± 0.0367
CCGGGGTC | 0.323 ± 0.0298
CGGATCCC | 0.235 ± 0.023
ACCCCAAT | 0.266 ± 0.0184
CACGGTGA | 0.221 ± 0.0367
CACCTGGC | 0.152 ± 0.00727
ACACATGC | 0.176 ± 0.0202
AGGGGTCC | 0.178 ± 0.00987
AACACTAC | 0.381 ± 0.0184
GTGTCTCA | 0.371 ± 0.00405
AAGGATAC | 0.275 ± 0.00871
AGCACCGG | 0.206 ± 0.0351
ACACTGTG | 0.381 ± 0.0114
GAACACTC | 0.374 ± 0.0139
ACGATACC | 0.3575 ± 0.00339
CTACACAG | 0.161 ± 0.084

Sequence | binding signal [E-score]
CGCATACA | 0.185 ± 0.00496
GGGTATAC | 0.262 ± 0.00267
AACTACAC | 0.445 ± 0.0094
GCTGACAC | 0.444 ± 0.00725
CCTACACG | 0.398 ± 0.0115
AACCCCCG | 0.244 ± 0.0392
AAACCTGG | 0.169 ± 0.0219
AAGTGGTG | 0.337 ± 0.0139
GGAGTGCA | 0.17 ± 0.0126
CCCCGGAC | 0.152 ± 0.0324
ACCATGAA | 0.1618 ± 0.00147
CACTTACG | 0.206 ± 0.0274
CCCCCCCG | 0.218 ± 0.0264
TCTTGACA | 0.167 ± 0.0124
ATACCAAC | 0.163 ± 0.00749
ATAAACCC | 0.16 ± 0.0287
CACCCTTC | 0.31 ± 0.0119
AACACGCA | 0.396 ± 0.0109
AGGGGTAG | 0.269 ± 0.00879
GCGACCCC | 0.212 ± 0.0261
AAGACACC | 0.4713 ± 0.00312
CGACACCC | 0.488 ± 0.01
GAGTATCC | 0.199 ± 0.0139
CACCATTA | 0.266 ± 0.00672
CACACACC | 0.389 ± 0.0305

Sequence | binding signal [E-score]
AACACGGC | 0.35 ± 0.00429
CGGAACCC | 0.234 ± 0.0277
ACACCAAC | 0.4617 ± 0.00175
CACCCCGA | 0.346 ± 0.0278
GTACTCGA | 0.19 ± 0.0242
ACGTGGTG | 0.3594 ± 0.00155
AGGGTATG | 0.226 ± 0.0255
CGTGTCTC | 0.338 ± 0.00573
ACCTCCGA | 0.172 ± 0.0111
AATTGCAC | 0.151 ± 0.0498
GAGACACC | 0.462 ± 0.0147
AACACTTG | 0.336 ± 0.0307
CACACGCA | 0.32 ± 0.022
GACACGCC | 0.4444 ± 0.00225
GCTAACCC | 0.186 ± 0.00969
ACCCGCGG | 0.171 ± 0.0326
CCGTGTCC | 0.408 ± 0.0236
CCTGTGAC | 0.194 ± 0.0117
CACACTCG | 0.3527 ± 0.00165
ACACCCCA | 0.4705 ± 0.00327
ATCCCCAC | 0.211 ± 0.0453
CCGCCCGA | 0.174 ± 0.00646
AGAACACG | 0.356 ± 0.0118
GCACCAAC | 0.261 ± 0.0127
CCGCACAC | 0.303 ± 0.0285

Sequence | binding signal [E-score]
ATCCCGGG | 0.209 ± 0.0458
GACCTCAC | 0.161 ± 0.0365
AGCACACC | 0.38 ± 0.026
CGGGTCAC | 0.246 ± 0.0313
ACACCCTA | 0.4661 ± 0.00184
CACTGGAA | 0.152 ± 0.024
ATTTTACA | 0.19 ± 0.0629
CTGAGGTA | 0.185 ± 0.0187
CGAAAACA | 0.186 ± 0.0616
AAACTAGA | 0.163 ± 0.00455
ACCGTGTC | 0.428 ± 0.0209
CAACGACA | 0.197 ± 0.0113
ACCCCAGC | 0.235 ± 0.0628
ATAGACAC | 0.428 ± 0.0191
CACCAGCC | 0.239 ± 0.0131
TGCGAACA | 0.158 ± 0.012
CACGCGCA | 0.212 ± 0.0332
ACCGTGTG | 0.259 ± 0.0453
CTGCCCGC | 0.163 ± 0.0123
CGATCCCC | 0.303 ± 0.0313
CCACCTAC | 0.17 ± 0.0551
AGGTGCAA | 0.169 ± 0.04
GGGGTTAA | 0.198 ± 0.00273
CTAAACAC | 0.364 ± 0.00812
CTACACCC | 0.4824 ± 0.00332

Sequence | binding signal [E-score]
GCGAGTAC | 0.175 ± 0.00781
AGTGTTAG | 0.394 ± 0.00412
CCCCAGGA | 0.173 ± 0.00623
CACCTCTA | 0.295 ± 0.0114
CCATACCC | 0.218 ± 0.00536
CACGCTTC | 0.24 ± 0.0251
CCACCGGA | 0.203 ± 0.037
ACACCCGA | 0.457 ± 0.00947
ATAGTATA | 0.175 ± 0.0632
CACAGCCG | 0.208 ± 0.0273
GTGTGTTA | 0.298 ± 0.00829
GGATACCC | 0.403 ± 0.00919
TAAGGGTA | 0.163 ± 0.0467
GGGGATAC | 0.254 ± 0.0111
CACACCTG | 0.389 ± 0.0159
CACTGTTA | 0.255 ± 0.0243
ACAAGGTG | 0.264 ± 0.0157
CACGAGCA | 0.242 ± 0.0191
CACGCCCC | 0.29 ± 0.0136
